# Paper PMC11062922 (Nature Chemical Biology, 2023)
# Like-named read-outs stand apart in the source and are kept apart here.
# Tests used:
# Settings in all cases: read-out: apparent Kd, n = 1
# ACVR1 = tested on: ACVR1
# CLK1 = tested on: CLK1
# MAP2K1 = tested on: MAP2K1
# [1] = compound concentrations:100 nM and 1000 nM (sheet 'Lestaurtinib' of Supplementary Table 1),run:Lestaurtinib_02422_R1,Plate:MR006
# [2] = compound concentrations:100 nM and 1000 nM (sheet 'Lestaurtinib' of Supplementary Table 1),run:Lestaurtinib_02443_R3,Plate:MR009
# [3] = compound concentrations:100 nM and 1000 nM (sheet 'Lestaurtinib' of Supplementary Table 1),run:Lestaurtinib_02572_R1,Plate:MR015
# [4] = compound concentrations:100 nM and 1000 nM (sheet 'Lestaurtinib' of Supplementary Table 1),run:Lestaurtinib_02577_R1,Plate:MR016
# [5] = compound concentrations:100 nM and 1000 nM (sheet 'Lestaurtinib' of Supplementary Table 1),run:Lestaurtinib_02577_R3,Plate:MR016
# [6] = compound concentrations:100 nM and 1000 nM (sheet 'Lestaurtinib' of Supplementary Table 1),run:Lestaurtinib_02584_R3,Plate:MR017
# [7] = compound concentrations:100 nM and 1000 nM (sheet 'Lestaurtinib' of Supplementary Table 1),run:Lestaurtinib_02748_R1,Plate:MR024
# [8] = compound concentrations:100 nM and 1000 nM (sheet 'Lestaurtinib' of Supplementary Table 1),run:Lestaurtinib_02766_R3,Plate:MR027
# [9] = compound concentrations:100 nM and 1000 nM (sheet 'Lestaurtinib' of Supplementary Table 1),run:Lestaurtinib_02896_R1,Plate:MR030
# [10] = compound concentrations:100 nM and 1000 nM (sheet 'Lestaurtinib' of Supplementary Table 1),run:Lestaurtinib_02367_R2,Plate:MR003
# [11] = compound concentrations:100 nM and 1000 nM (sheet 'Lestaurtinib' of Supplementary Table 1),run:Lestaurtinib_02438_R3,Plate:MR008
# [12] = compound concentrations:100 nM and 1000 nM (sheet 'Lestaurtinib' of Supplementary Table 1),run:Lestaurtinib_02443_R1,Plate:MR009
# [13] = compound concentrations:100 nM and 1000 nM (sheet 'Lestaurtinib' of Supplementary Table 1),run:Lestaurtinib_02443_R2,Plate:MR009
# [14] = compound concentrations:100 nM and 1000 nM (sheet 'Lestaurtinib' of Supplementary Table 1),run:Lestaurtinib_02473_R1,Plate:MR010
# [15] = compound concentrations:100 nM and 1000 nM (sheet 'Lestaurtinib' of Supplementary Table 1),run:Lestaurtinib_02473_R2,Plate:MR010
# [16] = compound concentrations:100 nM and 1000 nM (sheet 'Lestaurtinib' of Supplementary Table 1),run:Lestaurtinib_02566_R1,Plate:MR014
# [17] = compound concentrations:100 nM and 1000 nM (sheet 'Lestaurtinib' of Supplementary Table 1),run:Lestaurtinib_02724_R2,Plate:MR021
# [18] = compound concentrations:100 nM and 1000 nM (sheet 'Lestaurtinib' of Supplementary Table 1),run:Lestaurtinib_02724_R3,Plate:MR021
# [19] = compound concentrations:100 nM and 1000 nM (sheet 'Lestaurtinib' of Supplementary Table 1),run:Lestaurtinib_02741_R1,Plate:MR023
substance,measurement,setting,value
Lestaurtinib,potency estimated from few doses,"ACVR1; compound concentrations:100 nM and 1000 nM (sheet 'Lestaurtinib' of Supplementary Table 1),run:Lestaurtinib_02339_R2,Plate:MR001",1510 nM
same,potency estimated from few doses,"ACVR1; compound concentrations:100 nM and 1000 nM (sheet 'Lestaurtinib' of Supplementary Table 1),run:Lestaurtinib_02407_R1,Plate:MR005",1540 nM
same,potency estimated from few doses,ACVR1; [1],1350 nM
same,potency estimated from few doses,ACVR1; [2],946 nM
same,potency estimated from few doses,"ACVR1; compound concentrations:100 nM and 1000 nM (sheet 'Lestaurtinib' of Supplementary Table 1),run:Lestaurtinib_02473_R3,Plate:MR010",958 nM
same,potency estimated from few doses,ACVR1; [3],671 nM
same,potency estimated from few doses,ACVR1; [4],1530 nM
same,potency estimated from few doses,ACVR1; [5],1360 nM
same,potency estimated from few doses,ACVR1; [6],1580 nM
same,potency estimated from few doses,ACVR1; [7],1460 nM
same,potency estimated from few doses,ACVR1; [8],1420 nM
same,potency estimated from few doses,ACVR1; [9],1240 nM
same,potency estimated from few doses,"CLK1; compound concentrations:100 nM and 1000 nM (sheet 'Lestaurtinib' of Supplementary Table 1),run:Lestaurtinib_02364_R1,Plate:MR002",130 nM
same,potency estimated from few doses,"CLK1; compound concentrations:100 nM and 1000 nM (sheet 'Lestaurtinib' of Supplementary Table 1),run:Lestaurtinib_02364_R3,Plate:MR002",175 nM
same,potency estimated from few doses,CLK1; [10],153 nM
same,potency estimated from few doses,"CLK1; compound concentrations:100 nM and 1000 nM (sheet 'Lestaurtinib' of Supplementary Table 1),run:Lestaurtinib_02367_R3,Plate:MR003",240 nM
same,potency estimated from few doses,"CLK1; compound concentrations:100 nM and 1000 nM (sheet 'Lestaurtinib' of Supplementary Table 1),run:Lestaurtinib_02407_R3,Plate:MR005",176 nM
same,potency estimated from few doses,CLK1; [1],88.2 nM
same,potency estimated from few doses,"CLK1; compound concentrations:100 nM and 1000 nM (sheet 'Lestaurtinib' of Supplementary Table 1),run:Lestaurtinib_02422_R2,Plate:MR006",4.49 nM
same,potency estimated from few doses,"CLK1; compound concentrations:100 nM and 1000 nM (sheet 'Lestaurtinib' of Supplementary Table 1),run:Lestaurtinib_02422_R3,Plate:MR006",115 nM
same,potency estimated from few doses,"CLK1; compound concentrations:100 nM and 1000 nM (sheet 'Lestaurtinib' of Supplementary Table 1),run:Lestaurtinib_02437_R1,Plate:MR007",132 nM
same,potency estimated from few doses,"CLK1; compound concentrations:100 nM and 1000 nM (sheet 'Lestaurtinib' of Supplementary Table 1),run:Lestaurtinib_02437_R2,Plate:MR007",160 nM
same,potency estimated from few doses,CLK1; [11],124 nM
same,potency estimated from few doses,CLK1; [12],154 nM
same,potency estimated from few doses,CLK1; [13],115 nM
same,potency estimated from few doses,CLK1; [2],133 nM
same,potency estimated from few doses,CLK1; [14],93.7 nM
same,potency estimated from few doses,CLK1; [15],131 nM
same,potency estimated from few doses,"CLK1; compound concentrations:100 nM and 1000 nM (sheet 'Lestaurtinib' of Supplementary Table 1),run:Lestaurtinib_02482_R3,Plate:MR011",170 nM
same,potency estimated from few doses,"CLK1; compound concentrations:100 nM and 1000 nM (sheet 'Lestaurtinib' of Supplementary Table 1),run:Lestaurtinib_02487_R2,Plate:MR012",196 nM
same,potency estimated from few doses,"CLK1; compound concentrations:100 nM and 1000 nM (sheet 'Lestaurtinib' of Supplementary Table 1),run:Lestaurtinib_02496_R3,Plate:MR013",84.6 nM
same,potency estimated from few doses,CLK1; [16],131 nM
same,potency estimated from few doses,"CLK1; compound concentrations:100 nM and 1000 nM (sheet 'Lestaurtinib' of Supplementary Table 1),run:Lestaurtinib_02566_R3,Plate:MR014",151 nM
same,potency estimated from few doses,CLK1; [3],130 nM
same,potency estimated from few doses,"CLK1; compound concentrations:100 nM and 1000 nM (sheet 'Lestaurtinib' of Supplementary Table 1),run:Lestaurtinib_02572_R2,Plate:MR015",137 nM
same,potency estimated from few doses,CLK1; [4],206 nM
same,potency estimated from few doses,CLK1; [6],202 nM
same,potency estimated from few doses,"CLK1; compound concentrations:100 nM and 1000 nM (sheet 'Lestaurtinib' of Supplementary Table 1),run:Lestaurtinib_02601_R2,Plate:MR018",232 nM
same,potency estimated from few doses,"CLK1; compound concentrations:100 nM and 1000 nM (sheet 'Lestaurtinib' of Supplementary Table 1),run:Lestaurtinib_02606_R2,Plate:MR019",69.6 nM
same,potency estimated from few doses,"CLK1; compound concentrations:100 nM and 1000 nM (sheet 'Lestaurtinib' of Supplementary Table 1),run:Lestaurtinib_02606_R3,Plate:MR019",167 nM
same,potency estimated from few doses,"CLK1; compound concentrations:100 nM and 1000 nM (sheet 'Lestaurtinib' of Supplementary Table 1),run:Lestaurtinib_02624_R1,Plate:MR020",235 nM
same,potency estimated from few doses,"CLK1; compound concentrations:100 nM and 1000 nM (sheet 'Lestaurtinib' of Supplementary Table 1),run:Lestaurtinib_02624_R2,Plate:MR020",113 nM
same,potency estimated from few doses,"CLK1; compound concentrations:100 nM and 1000 nM (sheet 'Lestaurtinib' of Supplementary Table 1),run:Lestaurtinib_02624_R3,Plate:MR020",160 nM
same,potency estimated from few doses,CLK1; [17],179 nM
same,potency estimated from few doses,CLK1; [18],163 nM
same,potency estimated from few doses,CLK1; [19],211 nM
same,potency estimated from few doses,CLK1; [7],237 nM
same,potency estimated from few doses,"CLK1; compound concentrations:100 nM and 1000 nM (sheet 'Lestaurtinib' of Supplementary Table 1),run:Lestaurtinib_02752_R1,Plate:MR025",146 nM
same,potency estimated from few doses,"CLK1; compound concentrations:100 nM and 1000 nM (sheet 'Lestaurtinib' of Supplementary Table 1),run:Lestaurtinib_02765_R1,Plate:MR026",278 nM
same,potency estimated from few doses,"CLK1; compound concentrations:100 nM and 1000 nM (sheet 'Lestaurtinib' of Supplementary Table 1),run:Lestaurtinib_02765_R3,Plate:MR026",244 nM
same,potency estimated from few doses,"CLK1; compound concentrations:100 nM and 1000 nM (sheet 'Lestaurtinib' of Supplementary Table 1),run:Lestaurtinib_02766_R1,Plate:MR027",143 nM
same,potency estimated from few doses,CLK1; [8],154 nM
same,potency estimated from few doses,"CLK1; compound concentrations:100 nM and 1000 nM (sheet 'Lestaurtinib' of Supplementary Table 1),run:Lestaurtinib_02768_R2,Plate:MR028",141 nM
same,potency estimated from few doses,"CLK1; compound concentrations:100 nM and 1000 nM (sheet 'Lestaurtinib' of Supplementary Table 1),run:Lestaurtinib_02768_R3,Plate:MR028",135 nM
same,potency estimated from few doses,"CLK1; compound concentrations:100 nM and 1000 nM (sheet 'Lestaurtinib' of Supplementary Table 1),run:Lestaurtinib_02795_R1,Plate:MR022",93.8 nM
same,potency estimated from few doses,"CLK1; compound concentrations:100 nM and 1000 nM (sheet 'Lestaurtinib' of Supplementary Table 1),run:Lestaurtinib_02802_R3,Plate:MR029",22.2 nM
same,potency estimated from few doses,CLK1; [9],136 nM
same,potency estimated from few doses,"CLK1; compound concentrations:100 nM and 1000 nM (sheet 'Lestaurtinib' of Supplementary Table 1),run:Lestaurtinib_02896_R2,Plate:MR030",82.8 nM
same,potency estimated from few doses,"CLK1; compound concentrations:100 nM and 1000 nM (sheet 'Lestaurtinib' of Supplementary Table 1),run:Lestaurtinib_03172_R3,Plate:MR031",134 nM
same,potency estimated from few doses,"CLK1; compound concentrations:100 nM and 1000 nM (sheet 'Lestaurtinib' of Supplementary Table 1),run:Lestaurtinib_03252_R1,Plate:MR032",130 nM
same,potency estimated from few doses,"CLK1; compound concentrations:100 nM and 1000 nM (sheet 'Lestaurtinib' of Supplementary Table 1),run:Lestaurtinib_03252_R2,Plate:MR032",25.4 nM
same,potency estimated from few doses,"CLK1; compound concentrations:100 nM and 1000 nM (sheet 'Lestaurtinib' of Supplementary Table 1),run:Lestaurtinib_03260_R2,Plate:MR033",248 nM
same,potency estimated from few doses,"MAP2K1; compound concentrations:100 nM and 1000 nM (sheet 'Lestaurtinib' of Supplementary Table 1),run:Lestaurtinib_02339_R1,Plate:MR001",2070 nM
same,potency estimated from few doses,"MAP2K1; compound concentrations:100 nM and 1000 nM (sheet 'Lestaurtinib' of Supplementary Table 1),run:Lestaurtinib_02367_R1,Plate:MR003",825 nM
same,potency estimated from few doses,MAP2K1; [10],1420 nM
same,potency estimated from few doses,"MAP2K1; compound concentrations:100 nM and 1000 nM (sheet 'Lestaurtinib' of Supplementary Table 1),run:Lestaurtinib_02381_R1,Plate:MR004",579 nM
same,potency estimated from few doses,"MAP2K1; compound concentrations:100 nM and 1000 nM (sheet 'Lestaurtinib' of Supplementary Table 1),run:Lestaurtinib_02381_R2,Plate:MR004",1760 nM
same,potency estimated from few doses,"MAP2K1; compound concentrations:100 nM and 1000 nM (sheet 'Lestaurtinib' of Supplementary Table 1),run:Lestaurtinib_02381_R3,Plate:MR004",2000 nM
same,potency estimated from few doses,MAP2K1; [1],1620 nM
same,potency estimated from few doses,"MAP2K1; compound concentrations:100 nM and 1000 nM (sheet 'Lestaurtinib' of Supplementary Table 1),run:Lestaurtinib_02438_R2,Plate:MR008",1630 nM
same,potency estimated from few doses,MAP2K1; [11],1400 nM
same,potency estimated from few doses,MAP2K1; [12],1540 nM
same,potency estimated from few doses,MAP2K1; [13],1360 nM
same,potency estimated from few doses,MAP2K1; [14],1690 nM
same,potency estimated from few doses,MAP2K1; [15],1430 nM
same,potency estimated from few doses,MAP2K1; [16],656 nM
same,potency estimated from few doses,MAP2K1; [3],1430 nM
same,potency estimated from few doses,MAP2K1; [5],1750 nM
same,potency estimated from few doses,"MAP2K1; compound concentrations:100 nM and 1000 nM (sheet 'Lestaurtinib' of Supplementary Table 1),run:Lestaurtinib_02584_R2,Plate:MR017",1720 nM
same,potency estimated from few doses,MAP2K1; [6],1990 nM
same,potency estimated from few doses,"MAP2K1; compound concentrations:100 nM and 1000 nM (sheet 'Lestaurtinib' of Supplementary Table 1),run:Lestaurtinib_02601_R1,Plate:MR018",876 nM
same,potency estimated from few doses,"MAP2K1; compound concentrations:100 nM and 1000 nM (sheet 'Lestaurtinib' of Supplementary Table 1),run:Lestaurtinib_02606_R1,Plate:MR019",884 nM
same,potency estimated from few doses,"MAP2K1; compound concentrations:100 nM and 1000 nM (sheet 'Lestaurtinib' of Supplementary Table 1),run:Lestaurtinib_02724_R1,Plate:MR021",1600 nM
same,potency estimated from few doses,MAP2K1; [17],2070 nM
same,potency estimated from few doses,MAP2K1; [18],1610 nM
same,potency estimated from few doses,MAP2K1; [19],2060 nM
